Test results: PubChem BioAssay (NCATS)
Inconclusive results are not listed. Calls of active or inactive are those of the source. Calls come from the whole dose curve; as a rule, active = well fitted curve in the direction sought with a large enough effect; inconclusive = small, poorly fitted or top-dose-only effect, or another doubt; inactive = no such curve, though single readings can be large; an effect the other way counts as inactive or inconclusive.

Experiments:
[1] = MultiTox-Fluor Cytotoxicity Assay - LYMP1-003 - Live Cells (AID 962); conditions: LYMP1-003 lymphoblastoid cells, MultiTox-Fluor live-cell protease fluorescence; series mostly up to 92.2 µM;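 note: cells exposed to compound for 16 hours at 37 °C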
How it was run: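 Readout: live-cell fluorescence (Ex/Em=405/510) from GF-AFC cleavage after 60 min MultiTox-Fluor reagent at room temperature. Lymphoblastoid LYMP1-003 cells, 16 hr compound treatment, 37 C. Concentration-response fitted to standard Hill equation for AC50.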

[2] = Cell Viability - LYMP1-003 - Assay at 40 hr (AID 964); conditions: LYMP1-003 lymphoblastoid viability; series mostly up to 92.2 µM; note: nearly all actives have a fitted effect of over 60% in size
How it was run: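 LYMP1-003 lymphoblastoid cells, 2500/well; 5 hr preincubation, 40 hr compound exposure, 37 C; CellTiter-Glo 30 min RT; luminescence; Hill-fit AC50. Positive control tetraoctylammonium bromide.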

[3] = Cell Viability - LYMP2-003 (AID 965); conditions: LYMP2-003 lymphoblastoid cell viability; series mostly up to 92.2 µM;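 note: cells exposed to compounds for 24 h before reading; nearly all actives have a fitted effect of over 50% in size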
How it was run: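 CellTiter-Glo luminescence (cellular ATP) after 24 h compound exposure at 37 C in complete medium; 2500 cells/well, 5 h settling beforehand. Concentration-response fitted to standard Hill equation for AC50. Tetraoctylammonium bromide served as positive control.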

[4] = Cell Viability - LYMP2-009 (AID 968); conditions: LYMP2-009 lymphoblastoid cell viability; series mostly up to 92.2 µM; note: nearly all actives have a fitted effect of over 55% in size
[5] = Cell Viability - LYMP2-011 (AID 969); conditions: LYMP2-011 lymphoblastoid cells viability; series mostly up to 92.2 µM;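 note: cells exposed to compound for 24 hours; nearly all actives have a fitted effect of over 60% in size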
How it was run: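 Luminescent ATP read-out (CellTiter-Glo, 30 min RT) after 24 hr compound exposure at 37 C in human lymphoblastoid cells, 2500 cells/well. Decreasing ATP indicates cytotoxicity; AC50 from standard Hill fit.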

[6] = Cell Viability - LYMP2-013 (AID 970); conditions: LYMP2-013 lymphoblastoid cells viability; series mostly up to 92.2 µM; note: nearly all actives have a fitted effect of over 55% in size
How it was run: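 CellTiter-Glo luminescence (cellular ATP) read after 30 min at RT. Cells: human lymphoblastoid line, 2500/well, 24 hr compound exposure at 37 C. Tetraoctylammonium bromide positive control; AC50 via standard Hill fit of qHTS titrations.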

[7] = Cell Viability - LYMP2-015 (AID 971); conditions: LYMP2-015 lymphoblastoid cell viability; series mostly up to 92.2 µM; note: nearly all actives have a fitted effect of over 55% in size
How it was run: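 qHTS cytotoxicity: 2500 cells/well, 5 hr 37 C, compound 24 hr 37 C, CellTiter-Glo 30 min RT, luminescence. Loss of ATP = toxicity; AC50 via standard Hill fit.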

[8] = Cell Viability - LYMP2-017 (AID 972); conditions: LYMP2-017 lymphoblastoid cell viability; series mostly up to 92.2 µM;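 note: cells exposed to compound for 24 hours at 37 °C; nearly all actives have a fitted effect of over 55% in size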
How it was run: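 Luminescent ATP read-out (CellTiter-Glo, 30 min RT) reports viable cell number. Cells: human lymphoblastoid line, 2500 per well, 5 hr preincubation, 24 hr compound exposure at 37 C. AC50 is derived from qHTS concentration-response data using the standard Hill model.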

[9] = Cell Viability - LYMP2-019 (AID 973); conditions: LYMP2-019 lymphoblastoid cell line viability; series mostly up to 92.2 µM; note: nearly all actives have a fitted effect of over 55% in size
How it was run: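 qHTS, 1536-well; 2500 cells/well; 5 hr pre-incubation, 24 hr compound exposure, 37 C; CellTiter-Glo added, 30 min RT; luminescence read; AC50 via standard Hill equation.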

[10] = Cell Viability - LYMP2-021 (AID 974); conditions: LYMP2-021 lymphoblastoid cells viability; series mostly up to 92.2 µM
How it was run: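 ATP luminescence (CellTiter-Glo, 30 min RT) after 24 h compound exposure at 37 C; 2500 human lymphoblastoid cells/well, 5 h settle beforehand. Cytotoxicity = concentration-dependent ATP drop, AC50 by Hill fit.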

[11] = Cell Viability - LYMP2-023 (AID 975); conditions: LYMP2-023 lymphoblastoid cell viability; series mostly up to 92.2 µM
How it was run: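 CellTiter-Glo luminescence after 30 min at room temperature; decrease in intracellular ATP reflects toxicity. Cells: human lymphoblastoid line, 2500/well, 24 hr compound exposure at 37 C. AC50 fitted to standard Hill equation from concentration-response.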

[12] = Cell Viability - LYMP2-025 (AID 976); conditions: LYMP2-025 lymphoblastoid cell viability; series mostly up to 92.2 µM
How it was run: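 CellTiter-Glo luminescence (cellular ATP) after 24 h compound exposure at 37 C; LYMP2-025 human lymphoblastoid cells, 2500/well, complete medium. Tetraoctylammonium bromide positive control. AC50 by Hill equation fit of qHTS concentration-response.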

[13] = Cell Viability - LYMP2-002 (AID 977); conditions: LYMP2-002 lymphoblastoid cell viability, qHTS; series mostly up to 92.2 µM
How it was run: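 Human lymphoblastoid cells, 2500/well, complete medium; 5 h 37 C settle; compound 24 h 37 C; CellTiter-Glo, 30 min RT; luminescence. Decrease in ATP = cytotoxicity; AC50 via Hill equation.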

[14] = Cell Viability - LYMP2-006 (AID 978); conditions: LYMP2-006 lymphoblastoid cell viability, qHTS; series mostly up to 92.2 µM;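 note: cells exposed to compound for 24 hours; nearly all actives have a fitted effect of over 60% in size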
How it was run: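 qHTS, 1536-well; 2500 cells/well, 5 hr 37 C; cpd 24 hr 37 C; CellTiter-Glo 30 min RT; luminescence. Tetraoctylammonium bromide pos. ctrl. AC50 via Hill eqn.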

[15] = Cell Viability - LYMP2-007 (AID 979); conditions: LYMP2-007 lymphoblastoid cell viability; series mostly up to 92.2 µM;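 note: cells exposed to compound for 24 h before reading; nearly all actives have a fitted effect of over 60% in size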
How it was run: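 qHTS cytotoxicity: 2500 cells/well, 5 hr 37 C settle, compound 24 hr 37 C, CellTiter-Glo 30 min RT, luminescence. Decrease in ATP = toxicity. AC50 by standard Hill equation; tetraoctylammonium bromide positive control.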

[16] = Cell Viability - LYMP2-008 (AID 980); conditions: LYMP2-008 lymphoblastoid cell viability, qHTS; series mostly up to 92.2 µM; note: nearly all actives have a fitted effect of over 60% in size
How it was run: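 Luminescent ATP read-out (CellTiter-Glo, 30 min RT) after 24 hr compound exposure at 37 C of human lymphoblastoid cells in complete medium. Decrease in ATP taken as cytotoxicity; AC50 derived by standard Hill fit of qHTS concentration-response data.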

[17] = Cell Viability - LYMP2-010 (AID 981); conditions: LYMP2-010 lymphoblastoid cell viability, qHTS; series mostly up to 92.2 µM
How it was run: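 qHTS cytotoxicity, 1536-well: 2500 cells/well, 5 hr settle, 24 hr compound at 37 C, CellTiter-Glo 30 min RT, luminescence read. Decrease in ATP = toxicity; AC50 via standard Hill equation. Positive control tetraoctylammonium bromide.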

[18] = Cell Viability - LYMP2-012 (AID 982); conditions: LYMP2-012 lymphoblastoid cell viability qHTS; series mostly up to 92.2 µM
[19] = Cell Viability - LYMP2-016 (AID 984); conditions: LYMP2-016 lymphoblastoid cell viability, qHTS; series mostly up to 92.2 µM
How it was run: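 qHTS, 1536-well: 2500 LYMP2-016 cells/well, 5 hr 37 C, compound added, 24 hr 37 C, CellTiter-Glo 30 min RT, luminescence. Tetraoctylammonium bromide positive control. AC50 via Hill fit.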

[20] = Cell Viability - LYMP2-018 (AID 985); conditions: LYMP2-018 lymphoblastoid cells, viability (qHTS); series mostly up to 92.2 µM; note: nearly all actives have a fitted effect of over 50% in size
How it was run: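 2500 cells/well; 5 hr 37 C; cmpd 24 hr 37 C, complete medium; CellTiter-Glo 30 min RT; luminescence. Tetraoctylammonium bromide positive control. AC50 via Hill fit.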

Measured: Potency
Potency is the fitted concentration of half-maximal effect.

O=C1C(Cl)=C(Cl)C(=O)C(Cl)=C1Cl
active: [1] 50.1 µM | [2] 31.6 µM | [3] 20 µM | [4] 20 µM | [5] 25.1 µM | [6] 31.6 µM | [7] 39.8 µM | [8] 20 µM | [9] 25.1 µM | [10] 12.6 µM | [11] 25.1 µM | [12] 50.1 µM | [13] 25.1 µM | [14] 31.6 µM | [15] 15.8 µM | [16] 39.8 µM | [17] 12.6 µM | [18] 15.8 µM | [19] 25.1 µM | [20] 39.8 µM
